# Results: PubChem BioAssay
# The source made the active and inactive calls.
# How the values were obtained:
# Albumin (Bos taurus) = Albumin (Bos taurus) (UniProt P02769); test: compounds binding labelled BSA control protein – biochemical, small-molecule microarray, Alexa647 label, 635/667 nm fluorescence, artefact control for SMM control protein annotation, profiling panel (AID 1118); conditions: BSA-A647 binding, fluorescence 635 nm, higher = more signal;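 also: score merges 667 nm emission intensity and signal-to-noise per printed compound spot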
# Albumin (Bos taurus), sequence (P02769 whole entry, looked up): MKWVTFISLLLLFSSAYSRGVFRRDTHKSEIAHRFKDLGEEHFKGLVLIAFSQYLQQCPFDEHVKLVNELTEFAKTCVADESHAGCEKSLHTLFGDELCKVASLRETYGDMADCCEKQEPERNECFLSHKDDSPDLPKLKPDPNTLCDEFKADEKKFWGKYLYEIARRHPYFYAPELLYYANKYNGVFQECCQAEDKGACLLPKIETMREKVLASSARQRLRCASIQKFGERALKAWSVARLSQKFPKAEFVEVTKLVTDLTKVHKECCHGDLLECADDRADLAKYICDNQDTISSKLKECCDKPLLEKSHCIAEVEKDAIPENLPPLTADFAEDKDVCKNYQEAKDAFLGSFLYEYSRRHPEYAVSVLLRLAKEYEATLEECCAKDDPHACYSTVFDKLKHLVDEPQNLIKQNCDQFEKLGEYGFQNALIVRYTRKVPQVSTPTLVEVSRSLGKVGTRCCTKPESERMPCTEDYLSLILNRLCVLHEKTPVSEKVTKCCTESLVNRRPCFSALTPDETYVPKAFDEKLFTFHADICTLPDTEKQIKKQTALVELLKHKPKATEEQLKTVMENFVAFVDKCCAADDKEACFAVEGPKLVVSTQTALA
# [1] = probe aXIP binding to arrayed compounds – biochemical, NeuroSMM set, 635/667 nm fluorescence, primary screen (AID 1119); conditions: small-molecule microarray, higher = more signal, called active from +8 up or from −8 down;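 also: probe is the protein aXip251-270 applied at 1 µg/mL to compound-printed slides; binding of probe to printed compounds measured as 667 nm fluorescence plus signal to noise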
# [2] = probe aNOTCH3 binding on compound microarray – biochemical, small-molecule microarray, 635/667 nm fluorescence, primary screen (AID 1120); conditions: higher = more signal;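 also: probe is a biotin-tagged antibody raised against NOTCH3 rather than NOTCH3 protein; score merges spot fluorescence near 667 nm with spot signal to noise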
# [3] = probe aNOTCH2 binding on compound microarray – biochemical, small-molecule microarray, 635/667 nm fluorescence, primary screen (AID 1121); conditions: higher = more signal;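 also: score merges feature fluorescence read at 667 nm with its signal to noise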
# [4] = target: Carbonic anhydrase 2 (Homo sapiens) (UniProt P00918); test: compounds binding carbonic anhydrase 2 – biochemical, small-molecule microarray, Alexa647-labelled CAII, profiling panel (AID 1122); conditions: CAII-A647 binding fluorescence, higher = more signal
# [5] = COS7 lysate on small-molecule microarray, probe aHis, 635 nm (AID 1123); conditions: COS7 cell lysate, fluorescence, higher = more signal;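 also: z-score combines 667nm fluorescence intensity with signal-to-noise per printed compound spot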
# [6] = probe aLAP1 signal on lysate-treated microarray – cell lysate, small-molecule microarray, COS7 lysate, primary screen (AID 1124); conditions: probe aLAP1, fluorescence, higher = more signal;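 also: lysate comes from COS7 cells expressing LAP1 and is applied at 0.3 µg/mL; score merges spot fluorescence near 667 nm with signal-to-noise over triplicate slides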
# Sam68 (KHDRBS1) = test: compounds binding KHDRBS1 protein – biochemical, small-molecule microarray, 635 nm fluorescence, primary screen (AID 1125); conditions: higher = more signal;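 also: score merges 667 nm channel intensity with signal to noise over triplicate slides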
# [7] = test system: Chordin-like protein 2 (CHRDL2); test: compounds binding chordin-like 2 – biochemical, small-molecule microarray, 635 nm fluorescence, primary screen (AID 1126); conditions: fluorescence 635 nm, higher = more signal;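 also: printed compound slides probed with Chrdl2 protein at 4 µg/mL for 1 h at 4 C; score merges 667 nm emission intensity with signal to noise over three replicate slides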
# [8] = target: Concanavalin-A (Canavalia ensiformis) (UniProt P02866); test: compounds binding concanavalin A lectin – biochemical, small-molecule microarray, Alexa647 label, 635 nm, artefact control for SMM control protein annotation, primary screen (AID 1127); conditions: ConA-A647 binding fluorescence, higher = more signal;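 also: z combines 667 nm emission intensity with signal-to-noise across three replicate slides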
# Concanavalin-A (Canavalia ensiformis), sequence (P02866 whole entry, looked up): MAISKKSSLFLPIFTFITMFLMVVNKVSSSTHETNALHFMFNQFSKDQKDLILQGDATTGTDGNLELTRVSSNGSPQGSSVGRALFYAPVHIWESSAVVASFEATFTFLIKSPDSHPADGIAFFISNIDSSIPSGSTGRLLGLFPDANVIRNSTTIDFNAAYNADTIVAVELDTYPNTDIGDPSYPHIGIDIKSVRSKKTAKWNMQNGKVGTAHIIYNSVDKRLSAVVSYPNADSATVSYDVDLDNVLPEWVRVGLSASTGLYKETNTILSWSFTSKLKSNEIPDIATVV
# [9] = compounds binding Alexa647 anti-His antibody – biochemical, small-molecule microarray, 635 nm fluorescence, artefact control for SMM control protein annotation, primary screen (AID 1128); conditions: higher = more signal;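 also: score merges feature fluorescence with signal-to-noise for each printed compound spot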
# [10] = test system: Human papillomavirus type 1a E7 protein (residues 1-88); test: HPV1a E7 small-molecule binders, primary screen, biochemical, small-molecule microarray, residues 1-88, 635 nm (AID 1129); conditions: small-molecule microarray binding, fluorescence 635 nm; higher = more signal
# [11] = target: Focal adhesion kinase 1 (Homo sapiens) (UniProt Q05397); test: PTK2 protein binding on printed compound slides – biochemical, small-molecule microarray, 635/667 nm fluorescence, BSA, DTT, primary screen (AID 1130); conditions: 635 nm fluorescence, higher = more signal;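 also: composite of spot emission at 667 nm and signal to noise over triplicate slides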
# Focal adhesion kinase 1 (Homo sapiens), sequence (Q05397 whole entry, looked up): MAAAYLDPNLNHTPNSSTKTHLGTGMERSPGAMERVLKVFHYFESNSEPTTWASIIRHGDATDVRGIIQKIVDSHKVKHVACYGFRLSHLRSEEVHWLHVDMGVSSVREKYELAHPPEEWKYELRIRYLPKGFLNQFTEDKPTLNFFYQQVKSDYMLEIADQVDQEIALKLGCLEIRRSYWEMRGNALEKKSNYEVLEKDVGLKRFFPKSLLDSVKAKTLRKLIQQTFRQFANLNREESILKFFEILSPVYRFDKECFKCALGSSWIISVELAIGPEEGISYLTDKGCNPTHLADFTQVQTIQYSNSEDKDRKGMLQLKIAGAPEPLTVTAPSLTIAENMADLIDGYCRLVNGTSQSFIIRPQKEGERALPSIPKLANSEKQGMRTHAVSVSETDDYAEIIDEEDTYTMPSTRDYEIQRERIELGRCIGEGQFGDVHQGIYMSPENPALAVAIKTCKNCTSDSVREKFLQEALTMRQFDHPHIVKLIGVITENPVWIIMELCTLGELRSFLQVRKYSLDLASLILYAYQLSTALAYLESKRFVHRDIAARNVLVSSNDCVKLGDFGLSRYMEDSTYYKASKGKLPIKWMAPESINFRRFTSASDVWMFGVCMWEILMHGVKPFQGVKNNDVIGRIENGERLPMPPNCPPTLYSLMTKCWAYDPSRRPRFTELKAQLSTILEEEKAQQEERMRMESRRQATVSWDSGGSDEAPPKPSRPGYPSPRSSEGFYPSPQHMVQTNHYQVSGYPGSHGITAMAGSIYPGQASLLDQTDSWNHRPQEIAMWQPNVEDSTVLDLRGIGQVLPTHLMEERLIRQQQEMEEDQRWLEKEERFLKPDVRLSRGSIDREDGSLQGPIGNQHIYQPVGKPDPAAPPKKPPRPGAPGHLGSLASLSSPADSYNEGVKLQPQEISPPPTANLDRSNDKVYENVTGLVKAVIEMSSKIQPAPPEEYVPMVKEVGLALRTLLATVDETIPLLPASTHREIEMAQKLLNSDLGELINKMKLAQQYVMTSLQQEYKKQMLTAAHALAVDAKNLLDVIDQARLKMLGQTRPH
# [12] = test system: Fibrinogen (Alexa647-labelled); test: Alexa647-fibrinogen binding to printed small molecules – biochemical, small-molecule microarray, 635/667 nm fluorescence, artefact control for SMM control-protein annotation, profiling panel (AID 1131); conditions: fibrinogen-A647 binding fluorescence, higher = more signal;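 also: z-score merges 667 nm fluorescence with per-spot signal-to-noise over triplicate slides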
# [13] = target: Follistatin (Homo sapiens) (UniProt P19883); test: FST protein binding to printed compounds – biochemical, small-molecule microarray, 635/667 nm fluorescence, primary screen (AID 1132); conditions: 635 nm fluorescence, higher = more signal
# Follistatin (Homo sapiens), sequence (P19883 whole entry, looked up): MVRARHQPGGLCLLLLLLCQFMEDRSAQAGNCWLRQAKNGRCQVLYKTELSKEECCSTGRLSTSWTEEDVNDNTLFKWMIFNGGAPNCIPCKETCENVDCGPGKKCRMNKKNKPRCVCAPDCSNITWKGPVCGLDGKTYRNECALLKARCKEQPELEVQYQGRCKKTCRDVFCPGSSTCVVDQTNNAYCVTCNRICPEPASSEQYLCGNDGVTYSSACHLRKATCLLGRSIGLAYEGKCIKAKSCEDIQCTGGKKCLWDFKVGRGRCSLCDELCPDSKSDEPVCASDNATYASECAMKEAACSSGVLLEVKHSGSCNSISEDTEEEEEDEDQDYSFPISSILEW
# [14] = target: Fibroblast growth factor 2 (Homo sapiens) (UniProt P09038); test: basic fibroblast growth factor binding to printed compounds – biochemical, small-molecule microarray, 635/667 nm fluorescence, primary screen (AID 1133); conditions: FGF2, fluorescence 635/667, higher = more signal
# Fibroblast growth factor 2 (Homo sapiens), sequence (P09038 whole entry, looked up): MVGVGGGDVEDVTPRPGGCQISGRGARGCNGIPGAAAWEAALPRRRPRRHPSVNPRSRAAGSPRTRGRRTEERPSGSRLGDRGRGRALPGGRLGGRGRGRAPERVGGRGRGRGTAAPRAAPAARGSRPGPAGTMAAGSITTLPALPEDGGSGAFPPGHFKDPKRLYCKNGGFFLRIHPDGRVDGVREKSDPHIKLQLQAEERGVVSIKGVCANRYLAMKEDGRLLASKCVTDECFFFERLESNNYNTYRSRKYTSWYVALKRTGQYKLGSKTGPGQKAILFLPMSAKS
# [15] = JC-1 mitochondrial potential readout, lung cancer cells – cell-based, A549, JC-1 fluorescence, basal, 24 h, 100 nL, profiling panel (AID 1138); conditions: higher = more signal;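 also: A549 lung adenocarcinoma cells under basal conditions with no added stimulus; test concentration not given here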
# Lefty1 = Lefty1 protein binding to printed compounds – biochemical, small-molecule microarray, 635/667 nm fluorescence, primary screen (AID 1139); conditions: fluorescence 635/667, higher = more signal
# [16] = test system: wheat germ agglutinin (Triticum aestivum), Alexa647-labelled; test: Alexa647-WGA lectin binding to printed small molecules – biochemical, small-molecule microarray, 635/667 nm fluorescence, artefact control for SMM control-protein annotation, profiling panel (AID 1140); conditions: WGA-A647 binding, 635 nm fluorescence, higher = more signal;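 also: score merges 667 nm feature emission with signal to noise over triplicate slides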
# [17] = target: Luciferin 4-monooxygenase (Photinus pyralis) (UniProt P08659); test: inhibition of purified Photinus pyralis luciferase – biochemical, luminescence, purified enzyme, 2006 set, primary screen (AID 1141); conditions: purified firefly luciferase, SteadyGlo luminescence, 30 min; higher = more signal, called active from +8 up or from −8 down;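 also: cell-free assay with purified firefly luciferase at 100 ng per well in PBS; test concentration not given here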
# Luciferin 4-monooxygenase (Photinus pyralis), sequence (P08659 whole entry, looked up): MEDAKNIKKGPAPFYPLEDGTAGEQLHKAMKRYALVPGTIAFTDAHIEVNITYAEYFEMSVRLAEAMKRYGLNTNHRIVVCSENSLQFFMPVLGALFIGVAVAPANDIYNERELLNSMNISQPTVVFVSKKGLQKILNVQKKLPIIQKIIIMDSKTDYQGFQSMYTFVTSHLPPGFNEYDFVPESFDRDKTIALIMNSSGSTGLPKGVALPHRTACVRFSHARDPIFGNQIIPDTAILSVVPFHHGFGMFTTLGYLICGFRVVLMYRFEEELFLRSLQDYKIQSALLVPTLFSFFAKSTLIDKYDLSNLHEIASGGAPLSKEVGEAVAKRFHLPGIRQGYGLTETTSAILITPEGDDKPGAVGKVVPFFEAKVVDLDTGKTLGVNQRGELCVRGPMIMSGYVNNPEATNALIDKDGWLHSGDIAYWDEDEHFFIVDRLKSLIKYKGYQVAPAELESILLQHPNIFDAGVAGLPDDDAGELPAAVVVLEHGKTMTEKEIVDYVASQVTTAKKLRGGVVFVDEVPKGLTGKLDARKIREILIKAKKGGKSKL
SMILES,composite z-score (Albumin (Bos taurus)),composite Z-score [1],composite z-score [2],composite z-score [3],composite z-score [4],composite z-score [5],composite z-score [6],composite z-score (Sam68 (KHDRBS1)),composite z-score [7],composite z-score [8],composite z-score [9],composite z-score [10],composite z-score [11],composite z-score [12],composite z-score [13],composite z-score [14],z-score [15],composite z-score (Lefty1),composite z-score [16],z-score [17]
CCOC(=O)[C@H](CC(C)C)NC(=O)CCC1CC(OC(=O)NCc2cccc3ccccc23)CC2(CCCC(COC(=O)NCc3cccc(C(F)(F)F)c3)O2)O1 (stereo not given in full),-0.105,0.041 (inactive),-0.0113,-0.146,-0.0249,0.0261,0.127,0.046,0.964,0.139,-0.206,0.492,-0.0868,0.52,0.312,0.231,0.841,0.42,0.0501,0.421 (inactive)
COC(=O)CC=C[C@@H](C)[C@@H](C=NOCC[C@@H]1C=C[C@H](OC(C)=O)[C@@H](COC(C)=O)O1)NS(=O)(=O)c1ccc(C)cc1,-0.361,0.366 (inactive),0.132,-0.0938,-0.297,-0.309,0.195,0.854,0.687,-2.79,2.34,-0.185,0.15,-0.329,0.273,0.237,-0.482,0.36,-0.477,1.2 (inactive)
CCOC(=O)NN=C1C[C@@H](O)[C@@H](O)[C@@H]2[C@@H]3C(=O)N(Cc4ccc5c(c4)OCO5)C(=O)[C@@H]3CC[C@H]12,0.717,-0.0189 (inactive),-0.0629,-0.14,0.347,0.926,-0.387,0.364,-0.121,-1.27,-0.0164,0.117,-0.243,0.785,-0.176,-0.289,0.0318,0.285,0.559,1.12 (inactive)
COCOc1ccc(Br)cc1C(=O)[C@@H]1O[C@H]1c1cccc(OC)c1,0.591,0.374 (inactive),-0.122,-0.108,0.041,0.696,0.0365,-0.395,0.589,-1.26,-0.183,0.513,0.0147,0.488,0.339,-0.0753,1.1,0.346,0.432,-0.54 (inactive)
CC(C)CON=C1C[C@@H](O)[C@@H](O)[C@@H]2[C@@H]3C(=O)N(C4CCCCC4)C(=O)[C@@H]3CC[C@@H]12,0.401,-0.0662 (inactive),-0.178,-0.177,0.389,1.73,-0.499,0.158,-0.329,1.01,0.889,-0.586,0.955,0.476,0.0116,-0.309,-0.572,0.225,0.556,0.0051 (inactive)
